Laboratory results: PubChem BioAssay AID1159580 (chemical genetic matrix, 2015)
Hit rate of the full screen: of about 5,500 compounds, about 2,000 (36%) were called active. Inconclusive results (about 18%) are left out. Cut-off read from the data, not from the text of the source: active = normalized growth mostly below about 0.91 (no sharp cut-off); inconclusive = no clear call, values can overlap the other calls; inactive = mostly above about 0.92. The list shows a part of the results.

Assay: chemical genetic growth profiling, strain panel (AID 1159580);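 note: tested at 20 µM; growth read once vehicle control cultures reached saturation at 30 °C; 1 = growth at the plate median or of vehicle wells; lower values mean less growth of the strain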
Conditions: growth OD

Measured: normalized growth

N[C@@H](CCC(=O)N[C@@H](CS)C(=O)NCC(=O)O)C(=O)O
inactive: S. cerevisiae deletion strains, locus YKL009W, strain mrt4, hits give low values 0.954 | S. cerevisiae deletion strains, locus YKL068W, hits give low values 0.996 | S. cerevisiae deletion strains, locus YKL085W, strain MDH1 (second series), hits give low values 0.979 | S. cerevisiae deletion strains, locus YKL085W, strain MDH1, hits give low values 0.979 | S. cerevisiae deletion strains, locus YKL160W, strain elf1, hits give low values 0.978 | S. cerevisiae deletion strains, locus YKL190W, strain CNB1, hits give low values 0.993 | S. cerevisiae deletion strains, locus YKR001C, strain vps1, hits give low values 0.994 | S. cerevisiae deletion strains, locus YKR026C, strain gcn3, hits give low values 0.987 | S. cerevisiae deletion strains, locus YKR091W, strain srl3, hits give low values 0.985 | S. cerevisiae deletion strains, locus YLL001W, strain dnm1, hits give low values 0.963 | S. cerevisiae deletion strains, locus YLL026W, hits give low values 0.975 | S. cerevisiae deletion strains, locus YLL041C, strain sdh2, hits give low values 1 | S. cerevisiae deletion strains, locus YLR027C, strain aat2, hits give low values 0.97 | S. cerevisiae deletion strains, locus YLR039C, strain RIC1, hits give low values 0.981 | S. cerevisiae deletion strains, locus YLR058C, strain SHM2, hits give low values 0.996 | S. cerevisiae deletion strains, locus YLR102C, strain apc9, hits give low values 0.986 | S. cerevisiae deletion strains, locus YLR113W, strain HOG1, hits give low values 0.97 | S. cerevisiae deletion strains, locus YLR221C, strain rsa3, hits give low values 1 | S. cerevisiae deletion strains, locus YLR258W, strain gsy2, hits give low values 1.01 | S. cerevisiae deletion strains, locus YLR262C, strain YPT6 (second series), hits give low values 1 | S. cerevisiae deletion strains, locus YLR262C, strain YPT6, hits give low values 0.92 | S. cerevisiae deletion strains, locus YLR268W, strain sec22, hits give low values 0.983 | S. cerevisiae deletion strains, locus YLR320W, strain mms22, hits give low values 1.02 | S. cerevisiae deletion strains, locus YLR330W, strain CHS5, hits give low values 0.999 | S. cerevisiae deletion strains, locus YLR342W, strain FKS1 (second series), hits give low values 1.03 | S. cerevisiae deletion strains, locus YLR342W, strain FKS1, hits give low values 0.982 | S. cerevisiae deletion strains, locus YLR357W, strain rsc2, hits give low values 0.973 | S. cerevisiae deletion strains, locus YLR370C, strain arc18, hits give low values 0.985 | S. cerevisiae deletion strains, locus YLR371W, strain rom2, hits give low values 0.979 | S. cerevisiae deletion strains, locus YLR384C, strain iki3, hits give low values 0.98 | S. cerevisiae deletion strains, locus YLR418C, strain cdc73, hits give low values 0.98 | S. cerevisiae deletion strains, locus YML016C, strain PPZ1, hits give low values 1 | S. cerevisiae deletion strains, locus YML032C, strain rad52, hits give low values 0.989 | S. cerevisiae deletion strains, locus YML120C, strain ndi1, hits give low values 0.981 | S. cerevisiae deletion strains, locus YML124C, strain tub3, hits give low values 0.995 | S. cerevisiae deletion strains, locus YMR058W, strain fet3, hits give low values 0.99 | S. cerevisiae deletion strains, locus YMR078C, strain ctf18, hits give low values 0.977 | S. cerevisiae deletion strains, locus YMR125W, strain sto1, hits give low values 1 | S. cerevisiae deletion strains, locus YMR129W, hits give low values 1 | S. cerevisiae deletion strains, locus YMR205C, strain PFK2, hits give low values 0.993 | S. cerevisiae deletion strains, locus YMR223W, strain ubp8, hits give low values 0.985 | S. cerevisiae deletion strains, locus YMR231W, strain pep5, hits give low values 1.02 | S. cerevisiae deletion strains, locus YMR307W, strain GAS1, hits give low values 1.12 | S. cerevisiae deletion strains, locus YNL067W, strain RPL9B, hits give low values 0.969 | S. cerevisiae deletion strains, locus YNL071W, strain lat1, hits give low values 1.01 | S. cerevisiae deletion strains, locus YNL128W, strain TEP1, hits give low values 0.963 | S. cerevisiae deletion strains, locus YNL183C, strain NPR1, hits give low values 0.97 | S. cerevisiae deletion strains, locus YNL209W, strain ssb2, hits give low values 1.01 | S. cerevisiae deletion strains, locus YNL233W, strain BNI4, hits give low values 0.989 | S. cerevisiae deletion strains, locus YNL248C, strain rpa49, hits give low values 1.03 | S. cerevisiae deletion strains, locus YNL250W, strain rad50, hits give low values 0.987 | S. cerevisiae deletion strains, locus YNL271C, strain bni1, hits give low values 0.982 | S. cerevisiae deletion strains, locus YNL298W, strain CLA4, hits give low values 0.986 | S. cerevisiae deletion strains, locus YNL307C, strain MCK1, hits give low values 0.99 | S. cerevisiae deletion strains, locus YNL322C, strain KRE1 (second series), hits give low values 0.998 | S. cerevisiae deletion strains, locus YNR049C, strain mso1, hits give low values 0.996 | S. cerevisiae deletion strains, locus YNR052C, strain pop2, hits give low values 0.988 | S. cerevisiae deletion strains, locus YOL006C, strain TOP1, hits give low values 0.986 | S. cerevisiae deletion strains, locus YOL012C, strain htz1 0.759 | S. cerevisiae deletion strains, locus YOL147C, strain pex11, hits give low values 0.995 | S. cerevisiae deletion strains, locus YOR001W, strain rrp6, hits give low values 0.971 | S. cerevisiae deletion strains, locus YOR061W, strain CKA2, hits give low values 0.993 | S. cerevisiae deletion strains, locus YOR069W, strain VPS5, hits give low values 1 | S. cerevisiae deletion strains, locus YOR070C, strain gyp1, hits give low values 1.02 | S. cerevisiae deletion strains, locus YOR080W, strain dia2, hits give low values 0.988 | S. cerevisiae deletion strains, locus YOR083W, strain WHI5, hits give low values 0.973 | S. cerevisiae deletion strains, locus YOR106W, strain vam3, hits give low values 0.987 | S. cerevisiae deletion strains, locus YOR136W, strain idh2, hits give low values 0.993 | S. cerevisiae deletion strains, locus YOR144C, strain elg1, hits give low values 0.995 | S. cerevisiae deletion strains, locus YOR184W, strain ser1, hits give low values 0.989 | S. cerevisiae deletion strains, locus YOR231W, strain MKK1, hits give low values 0.966 | S. cerevisiae deletion strains, locus YOR265W, strain rbl2, hits give low values 0.996 | S. cerevisiae deletion strains, locus YOR270C, strain vph1, hits give low values 1.03 | S. cerevisiae deletion strains, locus YOR290C, strain snf2, hits give low values 1.01 | S. cerevisiae deletion strains, locus YOR316C, strain cot1, hits give low values 0.998 | S. cerevisiae deletion strains, locus YPL051W, strain arl3, hits give low values 0.993 | S. cerevisiae deletion strains, locus YPL078C, strain atp4, hits give low values 0.972 | S. cerevisiae deletion strains, locus YPL106C, strain sse1, hits give low values 0.985 | S. cerevisiae deletion strains, locus YPL240C, strain hsp82, hits give low values 1.01 | S. cerevisiae deletion strains, locus YPL241C, strain CIN2, hits give low values 0.993 | S. cerevisiae deletion strains, locus YPL256C, strain CLN2, hits give low values 0.913 | S. cerevisiae deletion strains, locus YPR119W, strain clb2, hits give low values 0.988 | S. cerevisiae deletion strains, locus YPR141C, strain kar3, hits give low values 0.981 | S. cerevisiae deletion strains, locus YPR163C, strain tif3, hits give low values 0.996 | S. cerevisiae deletion strains, locus YPR167C, strain met16, hits give low values 0.98 | S. cerevisiae deletion strains, strain wtn01, hits give low values 0.984 | S. cerevisiae strains, strain wild type, hits give low values 0.998
